# Screening data (PubChem BioAssay)
# Shiga inhibitor: blocks Shiga toxin action in Vero cells; inhibition, % at 38.7 µM; Vero cells, Shiga toxin protein synthesis inhibition reporter; hit rate 9.2% among 290,000; in the data active = inhibition mostly above about 28%, no sharp cut-off; inactive = mostly below about 43%; note: 0% is about no effect
# Cycloheximide cs: affects cycloheximide protein synthesis inhibition readout, counter-screen. AID 2314. cell reporter, cycloheximide protein synthesis inhibition counterscreen. max response, %. hit rate 12% among 300,000; in the data active = max response mostly above about 13%, no sharp cut-off; inactive = mostly below about 14%; note: read at 38.3 µM for the half of the compounds with a filed dose; 0% is about no effect
# Sm TGR inh: S. mansoni TGR enzyme inhibition; Q962Y6; purified TGR, DTNB reduction, TNB absorbance 405 nm; hit rate 3% among 360,000; AID 485364; Potency, µM (doses to about 114 µM), for inactives: at the top dose activity change, negative = inhibition, usual class: inhibitors; note: potency is the fitted concentration of half-maximal effect; % is set by controls: 0 for no effect and ±100 for the full control effect; nearly all actives have a fitted effect of over 60% in size
#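 First, TGR (20 nM dispensed) and NADPH were mixed with compound. Second, a 15 min room-temperature incubation followed. Third, further NADPH and then DTNB were added to start the reaction. Finally, TNB absorbance was monitored kinetically.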
# FBPA Giardia inh: Giardia lamblia aldolase inhibition | A8B2U2 | purified Giardia FBPA | Potency, µM (titrated, usually from 59.6 µM), for inactives: at the top dose activity, negative = inhibition, most hits filed as inhibitors | hit rate 0.71% among 290,000 | AID 2451; note: potency is the fitted concentration of half-maximal effect; % is set by controls: 0 for no effect and ±100 for the full control effect; nearly all actives have a fitted effect of over 55% in size
#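 Giardia FBPA (40 nM reagent) was preincubated 10 min at RT with compound (up to 57.5 uM final), then substrate plus GAPDH/TPI/NAD/arsenate coupling system with diaphorase/resazurin was added; resorufin fluorescence (525/598 nm) was read after 20 min.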
# LmPK inh: LmPK (Leishmania mexicana) enzyme inhibition | purified LmPK, Kinase-Glo ATP luminescence, 1 h | Q27686 | AID 1721 | hit rate 0.37% among 290,000 | Potency, µM (titrated, usually from 57.5 µM), for the others: at the top dose activity change, negative = inhibition, hits mostly inhibitors; note: potency is the fitted concentration of half-maximal effect; % is set by controls: 0 for no effect and ±100 for the full control effect
# Target sequence (Q27686 whole entry, looked up): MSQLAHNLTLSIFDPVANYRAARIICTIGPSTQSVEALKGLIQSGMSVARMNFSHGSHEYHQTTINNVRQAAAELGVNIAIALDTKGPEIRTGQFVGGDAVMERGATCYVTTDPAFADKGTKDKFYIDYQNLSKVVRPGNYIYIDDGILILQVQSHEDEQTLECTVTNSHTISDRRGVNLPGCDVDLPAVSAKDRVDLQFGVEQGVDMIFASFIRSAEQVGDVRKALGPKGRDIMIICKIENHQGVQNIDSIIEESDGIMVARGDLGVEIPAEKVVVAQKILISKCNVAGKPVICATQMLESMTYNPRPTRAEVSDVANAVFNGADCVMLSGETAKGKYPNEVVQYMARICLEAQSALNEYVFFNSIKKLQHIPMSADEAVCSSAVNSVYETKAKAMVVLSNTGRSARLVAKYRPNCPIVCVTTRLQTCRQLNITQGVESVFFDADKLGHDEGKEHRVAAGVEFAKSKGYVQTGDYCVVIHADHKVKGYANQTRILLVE
#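 ATP generated from ADP (0.1 mM) and PEP (0.5 mM) by 0.1 nM LmPK over 1 h at room temperature (pH 7.2 imidazole buffer) was detected by coupled luciferase luminescence. Values were normalized to uninhibited and no-enzyme wells.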
# Tb PYK inh: inhibitors of Trypanosoma brucei pyruvate kinase; Potency, µM (series often up to 76.8 µM), without a hit: top-dose activity, negative = inhibition, hits mostly inhibitors; hit rate 0.12% among 410,000; TbPYK enzyme, Kinase-Glo Plus ATP luminescence, 45 min; AID 624173; note: potency is the fitted concentration of half-maximal effect; % is set by controls: 0 for no effect and ±100 for the full control effect; nearly all actives have a fitted effect of over 50% in size
#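 TbPYK + substrate in 50 mM TEA pH 7.2, 100 mM KCl, 10 mM MgCl2, 0.05% BSA, 0.01% Tween-20; cpd pinned; ADP 130 uM final; 45 min RT; Kinase-Glo Plus 10 min; luminescence endpoint.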
# * hit, by the source's call; ? = inconclusive; . = not tested or not shown; [ ] = dose if it differs, or a comment. Many of the other results were omitted from the sample, so hits are more common in it than they were. Unless noted, calls come from the whole dose curve; as a rule, active = well fitted curve in the direction sought with a large enough effect; inconclusive = small, poorly fitted or top-dose-only effect, or another doubt; inactive = no such curve, though single readings can be large; an effect the other way counts as inactive or inconclusive.
SMILES,Shiga inhibitor,Cycloheximide cs,Sm TGR inh,FBPA Giardia inh,LmPK inh,Tb PYK inh
Cc1ccc(CNC(=O)CSc2nc3ccccc3nc2Cc2ccc(C)cc2)cc1,.,.,-6%,.,.,-8%
COc1ccc(OC)c(Cc2nnc(CCC(=O)N3CCCCC3)o2)c1,73*,22*,.,3%,-1%,-3%
COC(=O)Cn1c(SCCOc2ccccc2OC)nc2ccccc21,.,.,24%,.,.,2%
CSc1nnc(-c2ccc(F)cc2)o1,14,15,0%,1%,-4%,-10%
O=C(NCC1CC1)c1ccc(Nc2nc3ccc(Br)cc3[nH]2)cc1,-38,-2,3.5µM*,4%,-1%,?
O=C1OC(C(=O)Nc2ccccc2)Cc2ccccc21 (stereo unspecified),64*,41*,-4%,4%,5%,-17%
C/C(CC(=O)Nc1ccc(N(C)C)cc1)=N\NC(=O)c1ccc([N+](=O)[O-])cc1Cl,27,18,.,-24%,1%,-7%
COc1ccccc1C1CC(c2ccco2)=NN1c1ccccc1 (stereo unspecified),-12,-3,-13%,-4%,-3%,-2%
CS(=O)(=O)N(CC(=O)N/N=C/c1cc([N+](=O)[O-])ccc1Cl)c1ccccc1,-5,-2,18%,?,-1%,-9%
COC(=O)[C@H](C)NC(=O)[C@@H](C)CO,.,.,.,0%[12.9 µM],.,.
CC(C)(C)C1C/C(=C/c2ccccn2)C(=O)/C(=C/c2ccccn2)C1 (stereo unspecified),-23,-11,18µM*,?,0%,6%
CSc1ccccc1NC(=O)CO/N=C(\C)c1cc2ccccc2o1,31,18*,3%,6%,6%,2%
N#C/C(=C/C1=C(N2CCOCC2)C(=C/c2ccc(Cl)cc2)/CC1)C(=O)Nc1ccccc1F,.,.,.,.,.,-25%
CCOCCCNC(=O)c1[nH]c2cc(C)ccc2c1Sc1ccc(Cl)cc1,.,.,9%,.,.,2%
Cc1c(C(=O)Nc2ccccc2)sc2nc(-c3cc4ccccc4oc3=O)[nH]c(=O)c12,.,.,-9%,.,.,-2%
CC1=CN2C(=N)/C(=C/c3ccc([N+](=O)[O-])o3)C(=O)N=C2S1,18,13,3.5µM*,?,-2%,-30%
Brc1c(-c2ccc3c(c2)OCO3)nc2ncccn12,33*,20*,11%,-4%,-28%,-4%
CC(=O)c1ccc(OCc2cc(C(=O)NC3CCCCC3)no2)cc1,76*,31*,7%,.,-4%,-12%
O=C(O)c1cn(CCOc2ccccc2Cl)c2ccccc12,50*,38*,-9%,16%,-2%,4%
O=CNC1c2ccccc2CCc2ccccc21,.,.,.,.,.,-9%
Cc1ccc(NC(=S)N2CCCC2)cc1,77*,27*,-17%,0%,3%,2%
O=C(NCc1ccc(F)cc1)C(=O)Nc1ccc2nc3n(c(=O)c2c1)CCCCC3,.,.,2%,.,.,-3%
CCOC(=O)c1ccccc1NC(=O)c1cc2c(=O)oc3ccc(C)cc3c2s1,.,.,1%,.,.,0%
Cc1ccc(C)c(N2CCN(C(=O)c3cc4c(=O)n(Cc5ccco5)ccc4nc3C)CC2)c1,.,.,40µM*,.,.,-5%
CC1(C)O[C@@H]2[C@H](O1)[C@@H](COS(=O)(=O)O)O[C@H]2n1cc(Br)c(=O)[nH]c1=O,.,.,.,.,.,7%
SMILES,Shiga inhibitor,Cycloheximide cs,Sm TGR inh,FBPA Giardia inh,LmPK inh,Tb PYK inh
COc1cccc(C2C(C(=O)c3cc4ccccc4o3)=C(O)C(=O)N2CCN2CCOCC2)c1 (stereo unspecified),-10,3,40µM*,3%,3%,1%
O=C(c1cc(COc2ccc(F)cc2Cl)on1)N1CC2C[C@@H]3CC1C[C@H](C2)C3,102*,30*,-9%,.,1%,1%
COc1ccc(OC)c(NC(=O)c2c(NC(=O)CNCc3ccco3)sc3c2CCC3)c1,-5,-1,2%,1%,3%,-4%
COc1ccc(NC(=O)CSc2nnc3ccc(-c4ccccn4)nn23)cc1OC,.,.,2%,.,.,-6%
CCOc1ccc(OCC(O)CN2CCN(S(=O)(=O)c3cccc(C(F)(F)F)c3)CC2)cc1 (stereo unspecified),32,-3,6%,?,-2%,8%
CCOc1ccc(-c2ccc(/C=C3/C(=N)N4C=CSC4=NC3=O)o2)c([N+](=O)[O-])c1,-10,1,-3%,?,-2%,0%
COc1ccc(-n2nc(C(=O)NCC(=O)N3CCC4(CC3)OCCO4)c3ccccc3c2=O)c(OC)c1,27,13,-3%,10%,9%,2%
O=C(CSc1ccc(-c2ccc(F)cc2)nn1)N1CCCCC1,49*,11,-1%,-5%,?,-26%
COc1cccc(NC(=S)N2CCCC2c2ccc(OC)c(OC)c2)c1 (stereo unspecified),52*,33*,-4%,2%,14%,-9%
CC1CCc2c(sc(/N=C/c3cccnc3)c2C(N)=O)C1 (stereo unspecified),54,16*,?,-15%,3%,-24%
Oc1ccc(/C=N/NC(=S)Nc2cccnc2)cc1,81*,48*,-28%,0%,-17%,3%
COc1cccc(NC(=O)c2cnc[nH]2)c1,41*,33*,6%,4%,-4%,1%
CCOC(=O)c1n[nH]n2c1nc(=S)c1ccccc12,-4,-1,11µM*,-5%,-19%,-17%
Cc1nc2ccc(NC(=O)Cc3ccc(Br)cc3)cc2s1,-8,2,3%,1%,13%,4%
CC(=O)c1ccc(NS(=O)(=O)c2ccc(-n3cccn3)cc2)cc1,.,.,-9%,.,.,-17%
Cc1ccc2nc(-c3ccncc3)c(NC3CCCC3)n2c1,5,6,0%,1%,11%,-1%
CC(=O)c1ccc(NC(=O)c2sc(-n3nc(C)c(Cc4ccccc4)c3C)nc2C)cc1,.,.,-1%,.,.,-1%
CCS(=O)(=O)N1CCc2cc(C(=O)NCc3ccccc3Cl)ccc21,.,.,0%,.,.,1%
C=CCN1C(=O)c2ccc(C(=O)N(C)CC(=O)Nc3ccc(Br)cc3C)cc2C1=O,.,.,-8%,.,.,4%
CCN1CCN(C(c2ccccc2F)c2c(O)cc(C)n(CCOC)c2=O)CC1 (stereo unspecified),.,.,7.9µM*,.,.,1%
Brc1ccccc1OCCCOc1cccc2cccnc12,.,33*,-1%,-1%,3%,2%
CCOC(=O)[C@]12CCC=C1N(Cc1ccc(Cl)cc1Cl)C(=O)[C@H](CC(=O)NCc1cccc(C(F)(F)F)c1)C2,.,.,.,.,.,-2%
COc1ccccc1C(=O)OCc1ccc2sc(C)nc2c1,78*,28*,3%,2%,-4%,-4%
Cc1ccc(NC(=O)CN(C)C(=O)c2cc(-c3ccco3)nc3ccccc23)cc1,.,.,6.3µM*,.,.,?
CN(C)c1cccc(C(=O)NNC(=O)C23CC4CC(CC(C4)C2)C3)c1,.,.,.,.,.,2%
Cc1nn(-c2ccccc2)c2[nH]c(=O)cc(C(F)F)c12,.,.,2%,.,.,7%
